Experimental data taken from PubChem BioAssay (NCATS).
Results filed as inconclusive are left out. The source made the active and inactive calls. The call rests on the fitted dose curve; in most records, active means well fitted inhibition curve with a large enough effect; inconclusive means small, poorly fitted or top-dose-only effect; inactive means no such curve, though single readings can be large or run the other way.

assay: qHTS for Inhibitors of the Aldehyde Dehydrogenase Family (ALDH1A2, ALDH1A3, ALDH2, ALDH3A1) (AID 2061307); conditions: ALDH inhibition qHTS; series mostly up to 50.3 µM; further: nearly all actives have a fitted effect of over 50% in size; on Potency: test system not described further here
Potency means the concentration at half of the fitted maximal effect.

Potency, inactive:
CC(C)CCn1c(O)c(N=NC(=O)c2cccnc2)c2ccccc21, FC(F)(F)c1ccnn1-c1nc(-c2ccccc2Cl)cs1, CC(C)C(=O)OCc1ccc(-c2nn(Cc3ccccc3)c3ccccc23)o1, CCN(CC)S(=O)(=O)c1ccc(NC(=O)c2ccc(CN3CCc4ccccc4C3)cc2)cc1, O=C1C[C@](c2ccc(N3CCOCC3)cc2)(c2ccsc2)NC(=O)C1Sc1ccccc1Cl (stereo not given in full), CC(=O)Nc1ccc(NC(=O)c2cc(=O)c3ccccc3o2)cc1, COc1ccc(-n2ncc3c2CCCC3NC(=O)CN(C)C)cc1 (stereo not given), COc1ccc(-n2c(C)c(C(=O)O)c3cc(O)ccc32)cc1, COc1ccc(-n2ncc3c2CCCC3NC(=O)c2ccc(F)c(F)c2)cc1 (stereo not given), COc1cccc(Nc2nc(C)c(C(=O)Nc3ccccc3)s2)c1, Cc1cccn2c(=O)c(C(=O)NCc3cccc(F)c3)cnc12, COc1c(F)cc2[nH]c(C(=O)O)cc2c1F, O=C1CCc2ccc(NC(=O)c3ccn(-c4ccccc4F)n3)cc2N1, Nc1ccc(Cn2ccc3c4c(N)nc(N)nc4ccc32)cc1, O=C(Nc1ccc2oc(-c3cccnc3)nc2c1)c1ccc(-c2ccccc2)o1, O=C(CSc1nnc(-c2ccncc2)o1)Nc1ccc2c(c1)OCCO2, NC(=O)c1ccc(OCc2nc(-c3ccc(C(F)(F)F)cc3)no2)cc1, COc1ccccc1CNC(=O)c1ccccc1N, O=C(NCc1ccc(F)cc1)c1nc(-c2ccc(F)cc2)c2ccccn12, O=Cc1ccc(Sc2ccccn2)o1, Cc1ccccc1Cn1cnc2cc(-c3cccc(NC(=O)Cc4ccccc4)n3)ccc21 (tested in a mixture with another compound), COc1ccc(Nc2nc(N3CCCC3)nc(N3CCOCC3)n2)cc1, CCN1CCN(C2c3ccccc3-c3ccc(Br)cc32)CC1 (stereo not given), O=C(NCCN1CCN(c2cccc(Cl)c2)CC1)Nc1ccccc1C(F)(F)F, O=C(Nc1cccc(S(=O)(=O)N2CCOCC2)c1)c1cc(-c2cccnc2)nc2ccccc12, Cn1c(C(=O)O)cnc1-n1cc(Cc2ccc(S(N)(=O)=O)cc2)c(-c2ccccc2)n1, CCOc1c(Cl)cc(CNc2ccc3[nH]c(=O)[nH]c3c2)cc1OC, Cc1ccc(CNC(=O)c2cc(=O)c3cc(C)ccc3o2)cc1, COCCN(C)S(=O)(=O)c1ccc(NC(=O)c2ccc(CN3CCc4ccccc4C3)cc2)cc1, O=C(Nc1ccc(CCO)cc1)c1ncoc1-c1ccccc1Cl

Potency, active:
COc1ccc([N+](=O)[O-])c(S(=O)(=O)c2ccc(C)cc2)n1 2.25 µM, O=C(Nc1ccccc1C(=O)Nc1cccc(C(F)(F)F)c1)c1cccc([N+](=O)[O-])c1 3.55 µM, CC(=O)c1c(C)n(-c2ccccc2)c2ccc(O)cc12 0.798 µM, CC(=O)N1CCC(Nc2ncnc3scc(-c4ccccc4)c23)CC1 6.31 µM, O=C(Nc1nnc(-c2ccccn2)o1)c1ccc(Cl)cc1Cl 12.7 µM, c1coc(-c2ccc3nncn3c2)c1 8.96 µM, O=C1C=CC(=O)N1c1cccc(Br)c1 0.0896 µM, O=C(Nc1ccc(C(=O)N2CCCC2)cc1)c1ccccc1F 10.7 µM, Cc1ccccc1C(=O)c1no[n+]([O-])c1C(=O)c1ccccc1C 10 µM, O=C(Nc1ccc(N2CCCCC2)nc1)c1cccs1 5.04 µM
